# According to PMC4336329 (PLoS ONE, 2015):
# Hit rate of the full screen: of about 310,000 compounds, about 14,000 (4.5%) showed an effect of 50% or more. The effect is printed as a negative number. This is one part of a sample in which strong results are shown more often than they occur.
# Molecular target: human ether-à-go-go-related gene (hERG) potassium channel (human, UniProt Q12809)
# Experiment: primary screen, population patch clamp on CHO cells stably expressing hERG; higher = less effect of the substance
# 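Note: peak tail current of the secondary pulse compared with the same well before compound.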
# human ether-à-go-go-related gene (hERG) potassium channel, sequence (Q12809 whole entry, looked up): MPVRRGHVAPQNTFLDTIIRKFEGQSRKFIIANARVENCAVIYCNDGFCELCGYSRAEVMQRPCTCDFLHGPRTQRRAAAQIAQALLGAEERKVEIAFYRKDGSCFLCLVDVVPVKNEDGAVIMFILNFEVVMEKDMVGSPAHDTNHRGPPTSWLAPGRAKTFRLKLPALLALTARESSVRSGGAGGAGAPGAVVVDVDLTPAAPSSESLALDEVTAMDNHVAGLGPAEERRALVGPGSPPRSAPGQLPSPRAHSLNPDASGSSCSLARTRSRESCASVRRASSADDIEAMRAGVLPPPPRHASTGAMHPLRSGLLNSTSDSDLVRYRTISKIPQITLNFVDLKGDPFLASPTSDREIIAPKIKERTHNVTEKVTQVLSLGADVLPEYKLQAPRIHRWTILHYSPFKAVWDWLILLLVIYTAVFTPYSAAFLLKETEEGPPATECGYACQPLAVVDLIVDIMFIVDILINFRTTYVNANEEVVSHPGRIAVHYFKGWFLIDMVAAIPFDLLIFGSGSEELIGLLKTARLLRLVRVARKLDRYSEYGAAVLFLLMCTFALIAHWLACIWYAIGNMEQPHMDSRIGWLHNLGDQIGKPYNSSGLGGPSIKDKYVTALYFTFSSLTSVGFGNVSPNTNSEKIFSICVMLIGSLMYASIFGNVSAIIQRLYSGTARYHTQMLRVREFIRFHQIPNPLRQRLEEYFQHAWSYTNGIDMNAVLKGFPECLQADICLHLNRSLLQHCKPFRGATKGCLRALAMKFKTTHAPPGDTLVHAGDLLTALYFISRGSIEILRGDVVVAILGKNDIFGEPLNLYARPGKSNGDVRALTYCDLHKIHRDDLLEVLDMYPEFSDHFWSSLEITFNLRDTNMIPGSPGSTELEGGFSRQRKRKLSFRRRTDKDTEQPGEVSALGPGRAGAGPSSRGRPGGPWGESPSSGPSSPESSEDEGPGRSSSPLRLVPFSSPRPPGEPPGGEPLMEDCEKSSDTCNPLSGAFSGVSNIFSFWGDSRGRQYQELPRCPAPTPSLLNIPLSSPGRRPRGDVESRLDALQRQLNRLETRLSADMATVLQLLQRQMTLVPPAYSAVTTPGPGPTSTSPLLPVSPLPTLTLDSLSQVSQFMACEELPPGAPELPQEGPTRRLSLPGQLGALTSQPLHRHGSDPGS
row,Compound,"hERG current change (%, negative = inhibition) at 10uM [%]"
1,C=CCN(C(=O)CCC(=O)Nc1cc(C)on1)C(C(=O)NC1CCCC1)c1ccc(CC)cc1 (stereo not shown),-17.5
2,NC(N)=N/N=C/c1cn(-c2ccccc2)nc1-c1cccs1.O=[N+]([O-])O,-62.1
3,Cc1cc(-c2ccccc2)oc(=O)c1NC(=O)c1ccccc1,3.11
4,Cc1ccc(C)c(Cn2nnc3c(=O)[nH]c(C(=O)Nc4ccc(F)cc4)nc32)c1,28.5
5,CCOC(=O)C1CCCN(C/C=C/c2ccccc2[N+](=O)[O-])C1 (stereo not shown),-68.2
6,Cc1cc(C)cc(N(C(=O)Cc2cccs2)C(C(=O)NC2CCCC2)c2ccc(C)o2)c1 (stereo not shown),2.77
7,C/C(=C\c1ccc2c(c1)OCO2)C1Nc2cccc3cccc(c23)N1,16.8
8,CC(=O)c1ccc(NC(=O)c2cc(C)nc3ccccc23)cc1,16.5
9,COc1ccc(NC(=O)CN2CC(c3ccccc3)CC2=O)cc1OC (stereo not shown),8.33
10,CCOC(=O)c1ccccc1NC(=O)C1CCN(c2ncnc3sc(C)c(C)c23)CC1,-11.4
11,O=C(c1csc2c1CCCC2)N1CCN(c2ncccn2)CC1,-25.1
12,Cc1ccc2c(c1)N(C(=O)CCC(=O)N1CCN(c3ccccn3)CC1)CCO2,-52.2
13,CC(=O)Oc1cc2c(C(=O)NCCCN3CCOCC3)c(C)oc2c2ccccc12,-18.2
14,Cc1ccc(NC(=S)N2CCN(S(=O)(=O)c3c(F)cccc3F)CC2)cc1C,-17.6
15,COc1ccc(CN2CCCCCC2)cc1,-10.9
16,O=[N+]([O-])c1cccc(-c2nnn(C34CC5CC(CC(C5)C3)C4)n2)c1,5.85
17,O=[N+]([O-])c1ccc(Sc2nccn2Cc2ccccc2)c([N+](=O)[O-])c1,-57.9
18,COc1ccc(-c2ccc(-c3noc(-c4ccccc4C)n3)c(OC)n2)cc1,6.35
19,CCOC(=O)C1CCCN(Cc2ccc(OC)cc2OC)C1 (stereo not shown),-52.7
20,O=C(Nc1nc2ccccc2n1CCN1CCOCC1)c1ccccc1,-6.69
21,CCOC(=O)c1[nH]c(C)c(C(=O)OCC(=O)N(CC)C2CCS(=O)(=O)C2)c1C (stereo not shown),-8.58
22,O=C(NC(=O)N1CCOCC1)c1ccccc1,8.08
23,Cc1ccc2c(c1)c1nc3ccccc3nc1n2CCN1CCOCC1,-62.8

row,Compound,"hERG current change (%, negative = inhibition) at 10uM [%]"
1,NC(=O)c1oc2ccccc2c1NC(=O)c1ccc(F)cc1,10.9
2,Cc1csc(=O)n1CCC(=O)OCc1nnc(-c2ccccc2)o1,-8.45
3,COc1cccc(C(=O)N2CCC(n3nccc3NC(=O)CCOc3ccccc3)CC2)c1,-0.0371
4,COCc1ccc([C@@H]2C[C@H]3CN(Cc4cccnc4)C(=O)[C@]34CCCN24)o1,-3.38
5,Cc1ccc(C)c(N2CCN(CCN3CCCCC3)CC2)c1.Cl,-3.6
6,O=S(=O)(c1ccc2ccccc2c1)N1CCN=C1SCc1cccnc1,-43.9
7,CCn1cc(C(=O)N2CCN(c3ccc([N+](=O)[O-])cc3)CC2)c(=O)c2ccc(C)nc21,-70.9
8,O=C(CCS(=O)(=O)c1ccc(Cl)cc1)Nc1ccc(N2CCOCC2)cc1,-6.95
9,NC(=O)c1ccc(-n2nnnc2SCC(=O)Nc2ccccc2F)cc1,18.9
10,Cc1ccccc1C(=O)OC1OC(=O)C(Cl)=C1Nc1ccc(C(=O)O)cc1 (stereo not shown),24.4
11,C/C(=N\NC(=S)NC(C)C)c1ccc2c(c1)OCCO2,-63.6
12,COc1ccc(CNC(=O)CN(Cc2ccccc2OC)C(=O)c2csnn2)cc1,-29
13,COn1c(=O)c(=O)n(OC)c2ccccc21,-3.45
14,Cc1ccc2nc(SCC(=O)NC3CCCCC3)nc(=O)n2c1,-14.5
15,Cl.N=c1n(Cc2ccc(Cl)cc2)c2ccccc2n1CC(O)COc1ccccc1 (stereo not shown),-68.2
16,CSc1ccccc1OCc1cc(C(=O)N(C)C(C)c2nc(C)cs2)no1 (stereo not shown),-63.6
17,Cc1cccc(OCC(=O)Nc2ccc3c(c2)nc(CCN2CCCCC2)n3C)c1,-77.2
18,CCC(C)NC(=O)C1CCN(S(=O)(=O)c2cc([N+](=O)[O-])ccc2Cl)CC1 (stereo not shown),-0.184
19,COc1ccccc1C(=O)Nc1ccnn1C1CCN(Cc2ccc3nonc3c2)CC1,-72.1
20,O=C1N=C(N2CCOCC2)S/C1=C\c1ccc(OS(=O)(=O)c2ccccc2)cc1,-49.8
21,CC(=O)OCN(C#N)c1nc(N(C)C)nc(N(C)C)n1,5.8
22,CCN1CCCC1CNC(=O)c1cc2cc(OC)c(OC)cc2[nH]1 (stereo not shown),16.6
23,O=C(Cc1ccccc1)Nc1ncccc1Cl,6.6

row,Compound,"hERG current change (%, negative = inhibition) at 10uM [%]"
1,Cc1ccc(/C=N/NC(=O)c2nnn(-c3nonc3N)c2C(C)C)o1,-4.22
2,COc1cccc(N2C(=O)[C@H]3C(C(=O)c4cnccn4)=NN[C@H]3C2=O)c1,13.2
3,COc1ccccc1/C=N/NC(=O)CC(=O)NCc1ccccc1,-2.25
4,CCOc1ccc(CN2CCC(n3nccc3NC(=O)c3ccccc3OC)CC2)cc1,-82.8
5,Cn1cnc(S(=O)(=O)Nc2ccccc2C(=O)NCC2CC2)c1,13.7
6,CCN1CCN(CCC(=O)Nc2ccc(Br)cc2)CC1.Cl,-24.4
7,CC(O)[C@@H](C(=O)N1CCNCC1)n1cc(CCCCN)nn1.Cl (stereo partly shown),14.3
8,COc1cccc(C2(c3cccc(OC)c3)CC2C(=O)Nc2ccccc2Cl)c1 (stereo not shown),14
9,O=C(NC1CCCN(CCc2ccccc2)C1)C1CCCC1 (stereo not shown),-36.7
10,O=C([O-])c1ccc(-[n+]2c(-c3ccccc3)cc(-c3ccccc3)cc2-c2ccccc2)cc1,-0.807
11,C=CCSc1nc2sc3c(c2c(=O)[nH]1)CCC3,2.84
12,Cc1csc(NC(=O)c2ccc3c(=O)n4c(nc3c2)CCCCC4)n1,-80.3
13,COc1ccc2oc(C(=O)CCC(=O)O)c(N)c2c1,4.93
14,Cc1c(CN2CCC(n3nccc3NC(=O)c3cccc(F)c3)CC2)cnn1C,9
15,CSc1ccccc1NC(=O)CN(C)C(=O)C1CCN(C(=O)Nc2ccccc2)CC1,-11.4
16,CC(C)c1cc(CN2CCN(C3CCCC3)C(CCO)C2)[nH]n1 (stereo not shown),-5.93
17,COc1cc2cccc(OC)c(=O)c2c(O)c1OC,-1.84
18,CC(C)(C)c1cc(CP(=O)(c2ccccc2)c2ccccc2)cc(C(C)(C)C)c1O,14.7
19,COc1ccc(CCNC(=O)c2c(C)nc3ccccn23)cc1,-4.75
20,CNC(=O)c1[nH]cnc1C(=O)NCC(=O)OCc1ccccc1,13.9
21,CC(C#N)(NC(=O)CN1CCN(S(=O)(=O)c2ccccc2Cl)CC1)C1CC1 (stereo not shown),5.18
22,CC(=O)Nc1ccc(NC(=O)CSc2ccc3nnc(-c4ccccn4)n3n2)cc1,17.7
23,CC(=O)c1cccc(NC(=O)/C(=C\c2ccco2)NC(=O)c2ccco2)c1,-64.3

row,Compound,"hERG current change (%, negative = inhibition) at 10uM [%]"
1,CCN1CCN(Cc2nc3ccc([N+](=O)[O-])cc3c(=O)n2-c2ccc(OC)cc2OC)CC1,-52
2,CCc1c(C)sc(NC(=O)Cc2ccccc2OC)c1C(=O)N1CCOCC1,-16.4
3,Clc1ccc(-c2ccn[nH]2)cc1,3.54
4,CCCCN(CCCC)CCNC(=O)c1cn(C)c2ccc(S(=O)(=O)N3CCCC3)cc2c1=O,-57.9
5,CCN(C(=O)COC(=O)c1ccccc1Nc1cccc(C)c1C)C1CCS(=O)(=O)C1 (stereo not shown),2.59
6,Cc1ccccc1Cn1cc(S(=O)(=O)c2ccc(C(C)C)cc2)c(=O)c2cc3c(cc21)OCO3,-20.2
7,CCOc1ccccc1-n1c(SCC(=O)NC(C)(C)C)nnc1-c1ccoc1C,1.75
8,COc1ccc(F)cc1C(=O)C1CCCN(Cc2ccc(Sc3nncn3C)o2)C1 (stereo not shown),12.6
9,c1ccc(-c2nc(CSc3nnc(-c4cccs4)o3)cs2)cc1,-9.61
10,NNC(=O)c1csc(-c2cccc(C(F)(F)F)c2)n1,-30
11,CC(C)c1nc2cc(Cl)ccc2n(Cc2ccccc2)c1=O,24.6
12,CN1CCN(C(=O)c2cnn(-c3ccccc3)c2NC(=O)c2cccs2)CC1,-29.2
13,Clc1ccc(-n2nnnc2-c2cnc3ccc(Cl)cc3c2-c2ccccc2)cc1,5.46
14,CCOc1ccc2nc(N(CCN(CC)CC)C(=O)c3ccc([N+](=O)[O-])cc3)sc2c1.Cl,-65.7
15,COCCN(C(=O)CSc1nnc(Nc2ccc(C)cc2)s1)c1c(N)n(CC(C)C)c(=O)[nH]c1=O,-7.66
16,CC(=O)c1c2c3c(cccc3n(C)c1=O)C(=O)c1ccccc1-2,-1.1
17,COCCN(C(=O)/C=C/c1ccccc1)c1nnc(-c2cccnc2)s1,-9.61
18,CC(=O)Nc1ccccc1C(=O)C(=O)Nc1ccc(C)c(F)c1,24.3
19,COc1ccc(N2CCN(c3nc(=S)n(-c4ccccc4)c(C)c3C(C)=O)CC2)cc1,-9.97
20,CCN(C(=O)COC(=O)C1CCN(S(=O)(=O)c2ccc3c(c2)OCCO3)CC1)C1CCCCC1,-2.31
21,O=C(NC1CCC(O)CC1)c1ccc(-c2ccc(Cl)cc2)o1 (stereo not shown),-21.8
22,COc1cccc(CC2(CO)CCCN(Cc3ccc(OC(F)F)cc3)C2)c1 (stereo not shown),-68.6
